Results as given in PubChem BioAssay.
Calls of active or inactive are those of the source.

Columns and labels:
Albumin (Bos taurus) = Albumin (Bos taurus) (UniProt P02769); test: bovine serum albumin binders on microarray, profiling panel, artefact control for SMM control protein annotation, biochemical, small-molecule microarray, Alexa647 label, 635/667 nm fluorescence (AID 1118); conditions: BSA-A647 binding, fluorescence 635 nm, higher = more signal;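 note: score merges 667 nm emission intensity and signal-to-noise per printed compound spot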
[1] = small-molecule microarray binders of probe aXIP, primary screen, biochemical, NeuroSMM set, 635/667 nm fluorescence (AID 1119); conditions: higher = more signal, called active from +8 up or from −8 down;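 note: probe is the protein aXip251-270 applied at 1 µg/mL to compound-printed slides; binding of probe to printed compounds measured as 667 nm fluorescence plus signal to noise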
[2] = small-molecule binders of probe aNOTCH3, primary screen, biochemical, small-molecule microarray, 635/667 nm fluorescence (AID 1120); conditions: higher = more signal;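 note: probe is a biotin-tagged antibody raised against NOTCH3 rather than NOTCH3 protein; score merges spot fluorescence near 667 nm with spot signal to noise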
[3] = small-molecule binders of probe aNOTCH2, primary screen, biochemical, small-molecule microarray, 635/667 nm fluorescence (AID 1121); conditions: higher = more signal;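 note: score merges feature fluorescence read at 667 nm with its signal to noise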
[4] = target: Carbonic anhydrase 2 (Homo sapiens) (UniProt P00918); test: CAII small-molecule binders, profiling panel, biochemical, small-molecule microarray, Alexa647-labelled CAII (AID 1122); conditions: CAII-A647 binding fluorescence, higher = more signal
[5] = COS7 lysate on small-molecule microarray, probe aHis, 635 nm (AID 1123); conditions: COS7 cell lysate, fluorescence, higher = more signal;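 note: z-score combines 667nm fluorescence intensity with signal-to-noise per printed compound spot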
[6] = compound binding in COS7 lysate, probe aLAP1, primary screen, cell lysate, small-molecule microarray (AID 1124); conditions: probe aLAP1, fluorescence, higher = more signal;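 note: lysate comes from COS7 cells expressing LAP1 and is applied at 0.3 µg/mL; score merges spot fluorescence near 667 nm with signal-to-noise over triplicate slides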
Sam68 (KHDRBS1) = test: Sam68 small-molecule binders, primary screen, biochemical, small-molecule microarray, 635 nm fluorescence (AID 1125); conditions: small-molecule microarray binding, higher = more signal;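 note: score merges 667 nm channel intensity with signal to noise over triplicate slides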
[7] = system: Chordin-like protein 2 (CHRDL2); test: CHRDL2 small-molecule binders, primary screen, biochemical, small-molecule microarray, 635 nm fluorescence (AID 1126); conditions: small-molecule microarray binding, fluorescence 635 nm; higher = more signal;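 note: printed compound slides probed with Chrdl2 protein at 4 µg/mL for 1 h at 4 C; score merges 667 nm emission intensity with signal to noise over three replicate slides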
[8] = target: Concanavalin-A (Canavalia ensiformis) (UniProt P02866); test: ConA small-molecule binders, primary screen, artefact control for SMM control protein annotation, biochemical, small-molecule microarray, Alexa647 label, 635 nm (AID 1127); conditions: ConA-A647 binding fluorescence, higher = more signal;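 note: z combines 667 nm emission intensity with signal-to-noise across three replicate slides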
Concanavalin-A (Canavalia ensiformis), sequence (P02866 whole entry, looked up): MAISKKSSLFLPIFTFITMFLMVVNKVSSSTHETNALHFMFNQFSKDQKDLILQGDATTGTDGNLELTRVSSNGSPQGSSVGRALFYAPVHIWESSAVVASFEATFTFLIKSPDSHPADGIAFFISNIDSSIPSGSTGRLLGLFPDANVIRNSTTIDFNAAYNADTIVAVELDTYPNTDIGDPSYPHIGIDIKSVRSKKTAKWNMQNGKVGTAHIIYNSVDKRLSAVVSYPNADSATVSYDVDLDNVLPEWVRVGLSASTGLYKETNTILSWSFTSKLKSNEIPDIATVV

Albumin (Bos taurus), sequence (P02769 whole entry, looked up): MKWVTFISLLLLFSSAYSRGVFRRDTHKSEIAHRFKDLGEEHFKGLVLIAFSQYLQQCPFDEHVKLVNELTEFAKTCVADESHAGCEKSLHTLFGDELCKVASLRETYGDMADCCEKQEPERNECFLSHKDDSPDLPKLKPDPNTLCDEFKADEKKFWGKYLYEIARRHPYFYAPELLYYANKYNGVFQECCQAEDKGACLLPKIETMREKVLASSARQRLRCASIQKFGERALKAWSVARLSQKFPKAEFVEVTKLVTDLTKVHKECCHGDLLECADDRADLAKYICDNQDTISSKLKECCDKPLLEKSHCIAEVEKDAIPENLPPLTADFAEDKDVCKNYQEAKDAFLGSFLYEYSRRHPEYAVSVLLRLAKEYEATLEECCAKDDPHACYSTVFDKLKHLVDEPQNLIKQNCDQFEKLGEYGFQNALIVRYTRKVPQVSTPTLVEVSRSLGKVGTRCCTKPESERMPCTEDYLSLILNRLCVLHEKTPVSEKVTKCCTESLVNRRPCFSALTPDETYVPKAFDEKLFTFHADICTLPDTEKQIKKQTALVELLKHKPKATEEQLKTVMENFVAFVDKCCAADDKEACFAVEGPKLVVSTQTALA

## COC(=O)[C@@]1(Cc2ccc(OC)cc2)[C@H]2c3cc(C(=O)N4CCCC4)n(Cc4nc5ccccc5[nH]4)c3C[C@H]2CN1C(=O)c1ccccc1
Albumin (Bos taurus)
  composite z-score: 1.08
[1]
  composite Z-score: 0.234 (inactive)
[2]
  composite z-score: 0.537
[3]
  composite z-score: 0.013
[4]
  composite z-score: 0.78
[5]
  composite z-score: 3.39
[6]
  composite z-score: 1.13
Sam68 (KHDRBS1)
  composite z-score: 1.32
[7]
  composite z-score: -0.45
[8]
  composite z-score: 0.174

## CC[C@@H]1C=C(C(=O)O)[C@H](c2cccc3ccccc23)N1S(=O)(=O)c1ccc(C)cc1
Albumin (Bos taurus)
  composite z-score: 0.8
[1]
  composite Z-score: -0.122 (inactive)
[2]
  composite z-score: 0.0225
[3]
  composite z-score: 0.0477
[4]
  composite z-score: 0.664
[5]
  composite z-score: 1.58
[6]
  composite z-score: 0.687
Sam68 (KHDRBS1)
  composite z-score: 1.05
[7]
  composite z-score: 0.0837
[8]
  composite z-score: 0.774

## COCC(=C=CC[C@H](O)c1cccc(OCCO)c1)C[C@H](O)c1cc(Cl)cc(Cl)c1O
Albumin (Bos taurus)
  composite z-score: 0.187
[1]
  composite Z-score: -0.103 (inactive)
[2]
  composite z-score: -0.0343
[3]
  composite z-score: -0.0083
[4]
  composite z-score: 0.383
[5]
  composite z-score: 1.77
[6]
  composite z-score: 0.328
Sam68 (KHDRBS1)
  composite z-score: 1.3
[7]
  composite z-score: 0.695
[8]
  composite z-score: 0.337

## COc1ccc(-c2cc3c(c(Cc4ccccc4)n2)[Si](C(C)C)(C(C)C)OC3)cn1
Albumin (Bos taurus)
  composite z-score: -0.832
[1]
  composite Z-score: 0.168 (inactive)
[2]
  composite z-score: 0.0596
[3]
  composite z-score: -0.155
[4]
  composite z-score: -0.272
[5]
  composite z-score: -0.0385
[6]
  composite z-score: -0.124
Sam68 (KHDRBS1)
  composite z-score: -0.0817
[7]
  composite z-score: 0.21
[8]
  composite z-score: -0.739

## COCCOC(=O)N1C(=O)[C@@]2(c3ccccc31)[C@H](C(=O)N1CCc3cc(OC)c(OC)cc3C1)[C@H]1C(=O)O[C@H](c3ccccc3)[C@H](c3ccccc3)N1[C@@H]2c1ccc(O)cc1
Albumin (Bos taurus)
  composite z-score: 0.795
[1]
  composite Z-score: 0.27 (inactive)
[2]
  composite z-score: -0.0072
[3]
  composite z-score: 0.0129
[4]
  composite z-score: 0.424
[5]
  composite z-score: 2.19
[6]
  composite z-score: 0.808
Sam68 (KHDRBS1)
  composite z-score: 1.31
[7]
  composite z-score: 0.628
[8]
  composite z-score: 1.17

## C=CCNC(=O)[C@@H]1[C@H]2C(=O)O[C@H](c3ccccc3)[C@H](c3ccccc3)N2[C@H](c2ccc(OCCO)cc2)[C@@]12C(=O)N(C(=O)OCCOC)c1ccc(C#CCNC(N)=O)cc12
Albumin (Bos taurus)
  composite z-score: -0.178
[1]
  composite Z-score: 0.0253 (inactive)
[2]
  composite z-score: 0.163
[3]
  composite z-score: -0.0632
[4]
  composite z-score: 0.513
[5]
  composite z-score: 1.02
[6]
  composite z-score: 0.662
Sam68 (KHDRBS1)
  composite z-score: 1.3
[7]
  composite z-score: 0.305
[8]
  composite z-score: 1.1

## O=C1C2C=CC(C(O)COCc3ccccc3)N(Nc3ccc([N+](=O)[O-])cc3)C2C(=O)N1c1ccccc1 (stereo not given)
Albumin (Bos taurus)
  composite z-score: 0.734
[1]
  composite Z-score: 0.845 (inactive)
[2]
  composite z-score: 0.271
[3]
  composite z-score: 0.0449
[4]
  composite z-score: 0.766
[5]
  composite z-score: 2.9
[6]
  composite z-score: 0.143
Sam68 (KHDRBS1)
  composite z-score: 1.31
[7]
  composite z-score: 0.412
[8]
  composite z-score: 0.519

## C=C(CCCC)/C(=C/C[C@H](OC(=O)c1ccncc1)c1ccc(OCCO)cc1)c1cc(C(=O)OC)ccc1OC
Albumin (Bos taurus)
  composite z-score: -0.0215
[1]
  composite Z-score: 0.219 (inactive)
[2]
  composite z-score: 0.167
[3]
  composite z-score: -0.14
[4]
  composite z-score: 0.644
[5]
  composite z-score: 0.774
[6]
  composite z-score: 0.354
Sam68 (KHDRBS1)
  composite z-score: 0.59
[7]
  composite z-score: -0.257
[8]
  composite z-score: 0.363

## CC(CO)N1C(=O)[C@@H]2C3C(=O)OCCC/C=C\[C@H]3OC23C=CCN(CCN2CCOCC2)C(=O)[C@@H]13 (stereo not given in full)
Albumin (Bos taurus)
  composite z-score: -0.424
[1]
  composite Z-score: 0.286 (inactive)
[2]
  composite z-score: -0.21
[3]
  composite z-score: -0.147
[4]
  composite z-score: 0.366
[5]
  composite z-score: -0.463
[6]
  composite z-score: -0.277
Sam68 (KHDRBS1)
  composite z-score: 0.191
[7]
  composite z-score: -0.0493
[8]
  composite z-score: 0.272

## O=C1OCCC/C=C\[C@H]2OC34C=CCN(c5ccc6ccccc6c5)C(=O)[C@H]3N(CCCCCO)C(=O)[C@@H]4C12 (stereo not given in full)
Albumin (Bos taurus)
  composite z-score: -0.152
[1]
  composite Z-score: 0.328 (inactive)
[2]
  composite z-score: -0.295
[3]
  composite z-score: -0.182
[4]
  composite z-score: 0.828
[5]
  composite z-score: -1.92
[6]
  composite z-score: -0.289
Sam68 (KHDRBS1)
  composite z-score: -1.63
[7]
  composite z-score: -0.654
[8]
  composite z-score: -0.328

## CC(C)CCC[C@@H](C)[C@H]1CC[C@@]2(C)C3=C(CC[C@]12C)[C@@]1(C)CC[C@H](OC(=O)c2ccc(C(F)(F)F)nc2)C(C)(C)C1CC3 (stereo not given in full)
Albumin (Bos taurus)
  composite z-score: 0.326
[1]
  composite Z-score: -0.0967 (inactive)
[2]
  composite z-score: -0.111
[3]
  composite z-score: -0.17
[4]
  composite z-score: -0.0684
[5]
  composite z-score: 0.493
[6]
  composite z-score: 0.0819
Sam68 (KHDRBS1)
  composite z-score: 0.42
[7]
  composite z-score: 0.827
[8]
  composite z-score: 0.311

## COC(=O)[C@@]1(Cc2ccc(OC)cc2)[C@H]2c3cc(C(=O)N4CCCC4)n(CCCNc4ncc(C(F)(F)F)cc4Cl)c3C[C@H]2CN1C(=O)c1ccccc1
Albumin (Bos taurus)
  composite z-score: 0.978
[1]
  composite Z-score: -0.682 (inactive)
[2]
  composite z-score: 1.09
[3]
  composite z-score: 0.787
[4]
  composite z-score: 0.516
[5]
  composite z-score: 0.97
[6]
  composite z-score: 0.213
Sam68 (KHDRBS1)
  composite z-score: 0.313
[7]
  composite z-score: 0.269
[8]
  composite z-score: 0.878

## COCCOC(=O)N1C(=O)[C@@]2(c3ccccc31)[C@H](C(=O)N1CCCCCCC1)[C@H]1C(=O)O[C@H](c3ccccc3)[C@H](c3ccccc3)N1[C@@H]2c1ccc(OCCO)cc1
Albumin (Bos taurus)
  composite z-score: 0.445
[1]
  composite Z-score: 10.1 (active)
[2]
  composite z-score: 2.33
[3]
  composite z-score: 1.21
[4]
  composite z-score: 1.09
[5]
  composite z-score: 5.19
[6]
  composite z-score: 1.31
Sam68 (KHDRBS1)
  composite z-score: 1.32
[7]
  composite z-score: 1.68
[8]
  composite z-score: 1.28

## COc1ccc(NC(=O)O[C@H]2[C@H](OC(=O)c3cc4ccccc4[nH]3)[C@@H](OC(=O)c3cc4ccccc4[nH]3)[C@@H](OC)O[C@@H]2CO)cc1
Albumin (Bos taurus)
  composite z-score: 0.144
[1]
  composite Z-score: 0.561 (inactive)
[2]
  composite z-score: -0.235
[3]
  composite z-score: -0.0404
[4]
  composite z-score: 0.541
[5]
  composite z-score: 1.24
[6]
  composite z-score: 0.614
Sam68 (KHDRBS1)
  composite z-score: 0.156
[7]
  composite z-score: -0.113
[8]
  composite z-score: -0.586

## O=C1C2C=CC(C(O)c3ccc(F)cc3)N(Nc3ccc([N+](=O)[O-])cc3)C2C(=O)N1c1ccccc1 (stereo not given)
Albumin (Bos taurus)
  composite z-score: 0.877
[1]
  composite Z-score: 0.227 (inactive)
[2]
  composite z-score: 0.0749
[3]
  composite z-score: -0.0852
[4]
  composite z-score: 0.795
[5]
  composite z-score: 2.76
[6]
  composite z-score: 0.569
Sam68 (KHDRBS1)
  composite z-score: 1.31
[7]
  composite z-score: 0.0095
[8]
  composite z-score: 1.15

## CCN(CC)c1ccc(N2CC=CC34O[C@@H]5C=CCOC(=O)[C@@H]5[C@H]3C(=O)N(CCCCCCO)[C@@H]4C2=O)cc1 (stereo not given in full)
Albumin (Bos taurus)
  composite z-score: 0.99
[1]
  composite Z-score: 0.451 (inactive)
[2]
  composite z-score: -0.126
[3]
  composite z-score: -0.174
[4]
  composite z-score: 0.909
[5]
  composite z-score: 0.922
[6]
  composite z-score: 0.751
Sam68 (KHDRBS1)
  composite z-score: 0.0127
[7]
  composite z-score: -1.5
[8]
  composite z-score: -0.214
